PI5P4Ka inh: qHTS for Inhibitors of phosphatidylinositol 5-phosphate 4-kinase (PI5P4K). PI5P4Kalpha enzyme, ADP-Glo luminescence, 60 min; hits give low values. 330,000 tested, 1.2% active. Phosphatidylinositol 5-phosphate 4-kinase type-2 alpha (Homo sapiens), P48426. max response, %; active = max response of -50% or lower; inconclusive = between -30% and -50%; inactive = -30% or higher; note: value at the top dose of about 77 µM; % is set by controls: 0 for no effect and ±100 for the full control effect
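PI5P4Kalpha ADP-Glo assay; 5 microM ATP final; 60 min RT reaction; HEPES pH 7.4/EGTA/CHAPS, 5% DMSO; controls lacking substrate or enzyme; luminescent end-point.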
JMJD2A Tudor inh: qHTS Assay for Inhibitors of JMJD2A-Tudor Domain | AlphaScreen JMJD2A-Tudor / H3K4me3 peptide binding | Potency, µM (series often up to 114 µM), without a hit: at the top dose activity change, negative = inhibition, actives largely listed as inhibitors | 390,000 tested, 4.4% active | AID 504339, 2011; note: potency is the fitted concentration of half-maximal effect; % is set by controls: 0 for no effect and ±100 for the full control effect; nearly all actives have a fitted effect of over 50% in size
G9a inh: qHTS Assay for Inhibitors of Histone Lysine Methyltransferase G9a | G9a H3K9 monomethylation, AlphaScreen, 2 h | Potency, µM (doses to about 102 µM), without a hit: at the top dose activity, negative = inhibition, most hits filed as inhibitors | 350,000 tested, 8.8% active; note: potency is the fitted concentration of half-maximal effect; % is set by controls: 0 for no effect and ±100 for the full control effect; nearly all actives have a fitted effect of over 75% in size
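Step 1: enzyme (final 20 nM) with compound, 15 min RT. Step 2: substrate peptide 500 nM and SAM 20 uM, 2 h RT. Step 3: anti-H3K9me1 antibody and AlphaScreen beads, 10 min, then plate read.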
L3MBTL1 inh: qHTS Assay for the Inhibitors of L3MBTL1; 230,000 tested, 0.66% active; Lethal(3)malignant brain tumor-like protein 1 (Homo sapiens), Q9Y468; AlphaScreen L3MBTL1–H3K9me1 peptide binding; Potency, µM (doses to about 57.1 µM), for the others: at the highest dose activity, negative = inhibition, actives largely listed as inhibitors; AID 485360, 2010; note: potency is the fitted concentration of half-maximal effect; % is set by controls: 0 for no effect and ±100 for the full control effect; nearly all actives have a fitted effect of over 60% in size
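Displacement of a biotinylated histone H3(1-15) peptide monomethylated at Lys9 (75 nM) from L3MBTL1 (50 nM) was measured by AlphaScreen after a 30 min room-temperature compound incubation; cefsulodin titration served as intraplate control.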
BAZ2B inh: qHTS Assay for Inhibitors of BAZ2B; Bromodomain adjacent to zinc finger domain protein 2B (Homo sapiens), Q9UIF8; AlphaScreen BAZ2B-H3K14Ac peptide displacement; Potency, µM (doses to about 114 µM), without a hit: at the highest dose activity change, negative = inhibition, hits mostly inhibitors; 360,000 tested, 4.4% active; note: potency is the fitted concentration of half-maximal effect; % is set by controls: 0 for no effect and ±100 for the full control effect; nearly all actives have a fitted effect of over 60% in size
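Inhibition is scored as reduced AlphaScreen emission. The BAZ2B/b-H3(5-23)K14Ac complex (50 nM each) in PBS pH 7.4, 0.01% Tween-20 meets compound (up to 110 uM) for 30 min at RT before bead addition.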
HP1b chromo inh: HTS for Inhibitors of HP1-beta Chromodomain Interactions with Methylated Histone Tails; Chromobox protein homolog 1 (Homo sapiens), P83916; AlphaScreen HP1-beta / biotin-H3K9me3 peptide binding; Potency, µM (series often up to 114 µM), for inactives: at the top dose activity change, negative = inhibition, actives largely listed as inhibitors; 390,000 tested, 0.56% active; AID 540317, 2011; note: potency is the fitted concentration of half-maximal effect; nearly all actives have a fitted effect of over 70% in size
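HP1-beta protein (50 nM final) preincubated 30 min at room temperature with biotinylated H3(1-18)K9me3 peptide (50 nM) in PBS pH 7.4, 0.01% Tween-20, then compound added for 30 min. AlphaScreen streptavidin donor/nickel chelate acceptor beads (10 ug/mL final), 30 min dark, luminescence read.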
The depositor's hits bear a star; ? = inconclusive; nt = no result given; [ ] = remark or other dose. Shown are actives, neighbours in structure and some others; about 11% of the full set was active somewhere. Unless noted, calls come from the whole dose curve; as a rule, active = well fitted inhibition curve with a large enough effect; inconclusive = small, poorly fitted or top-dose-only effect; inactive = no such curve, though single readings can be large or run the other way.

SMILES	PI5P4Ka inh	JMJD2A Tudor inh	G9a inh	L3MBTL1 inh	BAZ2B inh	HP1b chromo inh
COc1cccc(C(=O)Nc2ccc(-c3nnc(-c4ccco4)o3)cc2)c1	1.7	-0.8%	18.2%	1.3%	-3.2%	19.3%
Cc1c(C=Nc2ccc(S(=O)(=O)CCO)cc2)c(O)[nH]c(=O)c1C#N	-77.7*	-10.1%	nt	nt	nt	52.4%
Cn1c(=O)[nH]c(=O)c2c1nc(SCCO)n2CC(O)COc1ccccc1 (stereo unspecified)	-16.9	-21.1%	15.8µM*	-7.0%	-25.8%	?
OC(COc1ccc(Cl)cc1)CN1CCN(c2ccccn2)CC1 (stereo unspecified)	-2.6	-10.1%	nt	nt	nt	14.1%
COc1ccc(NC(=O)Cn2c(=O)n(Cc3ccco3)c(=O)c3cc(OC)c(OC)cc32)cc1	nt	-3.1%	18.4%[59 µM]	nt	3.8%	32.0%
CCCCCCc1cc2cc(-c3nnc(-c4ccccc4O)o3)c(=O)oc2cc1O	-29.0	-5.6%	61.9%[59 µM]	9.7%	20.7%	29.7%
COc1cc(/C=N/Nc2ccccc2)ccc1O	-5.8	-34.5%	14.1µM*	nt	-26.9%	-0.7%
Cn1cccc1Cc1nnc(SCC(=O)Nc2nccs2)n1CCc1ccccc1	-7.1	?	50.1µM*	-14.9%	?	18.1%
O=C(CCC1CCCC1)N1CCN(C(=O)COc2ccccc2)CC1	-24.4	-19.2%[11.4 µM]	50.1µM*	-7.4%	8.6%	-5.6%
NCC1O[C@@H](O[C@@H]2C(O)[C@H](O[C@H]3OC(CO)C(O)C(N)C3O)[C@@H](N)C[C@H]2N)C(N)C(O)C1O (stereo partly specified)	nt	nt	-0.8%[2.33 µM]	nt	nt	nt
Cc1ccc(C(=O)Nc2nnc(SCc3cc(=O)n4ccc(C)cc4n3)s2)cc1	nt	-6.5%	15.0%[59 µM]	nt	5.6%	12.7%[57 µM]
COc1ccc(C2c3c(n(C)c4ccccc34)C(=O)N2CC(=O)Nc2cccc(Cl)c2C)cc1 (stereo unspecified)	nt	-6.6%	4.6%[59 µM]	nt	-1.3%	28.5%
COc1ccc2c(Cl)c(C(=O)N/N=C/c3ccc4c(c3)OCO4)sc2c1	-3.2	-31.1%	1.6%[12.7 µM]	-5.6%	-1.0%[57.1 µM]	-4.4%
Cc1ccccc1C1=CCN(c2ncc(NC(=O)c3ccc(Cl)cc3)cc2C(=O)O)CC1	nt	79.4µM*	?	nt	50.1µM*	?
CN1CCN(CCCNC(=O)c2ccc3c(c2)N(Cc2ccccc2)CCS3)CC1	-3.2	?	79.4µM*	nt	-11.7%	6.4%
COc1ccc(C2c3[nH]c4ccc(OC)cc4c3CCN2C(=O)Nc2ccccc2)cc1 (stereo unspecified)	nt	?	?	nt	?	-7.0%
O=[N+]([O-])c1ccc(S(=O)(=O)N/N=C/c2ccc3c(c2)OCO3)cc1	4.0	-13.8%	50.1µM*	nt	?	27.4%
Cc1ccc(Oc2nc(CN3CCOCC3)nc3sc4c(c23)CCC(C)C4)cc1 (stereo unspecified)	-1.9	?	79.4µM*	-5.3%	?	-4.7%
O=C(O)c1ccc(/C=C/c2nc3sc4c(c3c(=O)[nH]2)CCC4)cc1	0.8	-7.6%	?	?	-2.1%	?
COc1ccc(Cl)cc1S(=O)(=O)Nc1cccc(-c2ccc(N3CCOCC3)nn2)c1	nt	-10.2%	4.8%[59 µM]	nt	-1.2%	27.1%[57 µM]
CCn1ccnc1CN(C)C(=O)c1cc(COc2ccc(OC)c3ccccc23)on1	3.5	50.1µM*	92.5%	nt	1.2%	?
CCCCN(C)C(=O)C1CCC(CNS(=O)(=O)c2ccc(Cl)cc2)CC1 (stereo unspecified)	nt	-27.9%	4.2%[59 µM]	nt	-28.1%	33.2%
Fc1cccc(Cl)c1CNn1cn[nH]c1=S	0.0	50.1µM*	8.91µM*	1.3%	-34.2%	55.3%
Cc1cc(C)c(C)c(OCCCCN(C)Cc2ccccc2)c1	-2.7	11.2µM*	10µM*	6.3%	50.1µM*	?
CC(CNC(=O)c1cc2cc(S(=O)(=O)N3CCCCC3)ccc2n1C)c1ccccc1 (stereo unspecified)	nt	-21.4%	1.6%[59 µM]	nt	1.4%	14.6%[57 µM]
O=S(=O)(c1ccccc1)N1CCN(S(=O)(=O)c2ccccc2)c2ccccc21	-5.0	-4.2%	nt	nt	nt	nt

Assay outcomes from PubChem.
